This is part of a sample that, as a whole, favours compounds with a hit. Of some 83,000 tested, about 20% had one in any assay.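 Cell lines were cultured in 96-well plates, exposed to a single compound concentration, and assessed for percent growth 48 hours later.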 Values without a mark were called inactive. Activity calls are given as the source filed them. Rule for the calls: active = growth percent below 10; inactive = the rest.

The record followed here is PubChem BioAssay (NCI).

Test systems include NCI-H23 lung; NCI-H226 lung; HOP-62 NSCLC; NCI-H460 lung; HOP-92 NSCLC; NCI-H522 lung; A549/ATCC NSCLC; 786-0 renal; COLO 205 colon.
What all share (test): NCI-60 one-dose screen, 48 h (100 = growth as untreated, 0 = no growth, -100 = all killed)
Holding throughout (settings): 10 µM unless noted

Consider `N=C(N)c1ccc(-c2ccc(-c3ccc(-c4cccs4)s3)s2)cc1F`, for which the growth in the assay on NCI-H23 lung is 93.2%; with NCI-H226 lung it was 95.7%; in the assay on HOP-62 NSCLC, 100%; in the assay on NCI-H460 lung, 13%; in the assay with HOP-92 NSCLC, 94.8%; in the assay on NCI-H522 lung, 100%. Further, the growth is 15.1% in the assay with A549/ATCC NSCLC, 99.5% in the assay on 786-0 renal and 101% with COLO 205 colon.

As to `COc1ccc(-c2c(C)nn3c(NCCN4CCOCC4)cc(C)nc23)cc1OC`, the growth with NCI-H23 lung was 102%; in the assay on NCI-H226 lung it was 94.2%; in the assay with HOP-62 NSCLC, 95%; in the assay with NCI-H460 lung it was 103%; in the assay with HOP-92 NSCLC, 108%; in the assay on NCI-H522 lung, 106%. Further, the growth with A549/ATCC NSCLC was 96.6%; with 786-0 renal it was 94.7%; with COLO 205 colon, 111%.

Consider `Cc1cc(-c2ccc(N=Nc3c(S(=O)(=O)O)cc4cc(S(=O)(=O)O)cc(N)c4c3O)c(C)c2)ccc1N=Nc1cc(S(=O)(=O)O)c2ccccc2c1O`, for which the growth in the assay with NCI-H23 lung was 92.2%; with NCI-H226 lung, 90%; with HOP-62 NSCLC, 93.8%; in the assay with NCI-H460 lung it was 107%; in the assay on HOP-92 NSCLC, 89.6%; in the assay with NCI-H522 lung it was 101%. Also, the growth in the assay on A549/ATCC NSCLC was 97.2%; in the assay with 786-0 renal, 104%; in the assay with COLO 205 colon, 110%.

Consider `COc1ccccc1S(=O)Nc1ccccc1` (configuration not stated), for which the growth in the assay with NCI-H23 lung is 104%; in the assay with NCI-H226 lung, 102%; in the assay on HOP-62 NSCLC it was 124%; with NCI-H460 lung, 93.6%; in the assay with HOP-92 NSCLC, 98.5%; in the assay on NCI-H522 lung, 74.9%. The growth is 74.4% in the assay with A549/ATCC NSCLC, 103% in the assay on 786-0 renal and 117% with COLO 205 colon.

Regarding `Cn1ncc2c(Nc3ccc(O)cc3)nc(Cl)nc21`, the growth in the assay with NCI-H23 lung was 107%; with NCI-H226 lung it was 91.2%; in the assay on HOP-62 NSCLC, 95.8%; with NCI-H460 lung, 108%; in the assay with HOP-92 NSCLC, 104%; with NCI-H522 lung it was 88%. Further, the growth with A549/ATCC NSCLC is 96%; with 786-0 renal, 111%; in the assay with COLO 205 colon, 108%.

Regarding `CN(C)CCCNc1nc(-c2cccc(C(Cl)(Cl)Cl)c2)nc(C(Cl)(Cl)Cl)n1`, the growth with NCI-H23 lung is 101%; in the assay with NCI-H226 lung, 109%; in the assay with HOP-62 NSCLC, 111%; in the assay on NCI-H460 lung, 108%; in the assay with HOP-92 NSCLC, 53%; in the assay with NCI-H522 lung, 94.9%. Also, the figures for the growth with A549/ATCC NSCLC, in the assay on 786-0 renal and with COLO 205 colon were 105%, 99% and 119%, respectively.

Take `Cc1nn(-c2ccccc2)c(N2CCOCC2)c1-c1nc2ccc([N+](=O)[O-])cc2[nH]1`: the growth is 107% with NCI-H23 lung; 111% with NCI-H226 lung; 128% in the assay with HOP-62 NSCLC; 99.5% with NCI-H460 lung; 117% with HOP-92 NSCLC; 80.5% in the assay on NCI-H522 lung. For the same molecule, the results for the growth with A549/ATCC NSCLC, with 786-0 renal and with COLO 205 colon were 94%, 107% and 124%, respectively.

For `c1cc2ccc1CNCCN1CCNCc3ccc(cc3)Oc3ccc(cc3)CNCCN(CCNCc3ccc(cc3)O2)CCNCc2ccc(cc2)Oc2ccc(cc2)CNCC1`, the growth in the assay on NCI-H23 lung is -79.3% (active); with NCI-H226 lung, -56.6% (active); in the assay on HOP-62 NSCLC, -78.2% (active); in the assay with NCI-H460 lung, -66.3% (active); with HOP-92 NSCLC, -92.2% (active); in the assay on NCI-H522 lung, -84.3% (active). For the same molecule, the figures for the growth with A549/ATCC NSCLC, in the assay on 786-0 renal and in the assay with COLO 205 colon were -79.1% (active), 66.2% and -86.8% (active), respectively.

For the molecule `C#CCOc1ccc(C2=NN(CC3CC3)C3N=C(Cl)c4ncn(CC5CC5)c4N23)cc1OCC#C` (configuration not stated), the growth is 85.7% with NCI-H23 lung; 76.4% in the assay with NCI-H226 lung; 83.8% in the assay on HOP-62 NSCLC; 69.6% with NCI-H460 lung; 61.7% in the assay on HOP-92 NSCLC; 60.6% in the assay on NCI-H522 lung. In addition, the results for the growth with A549/ATCC NSCLC, in the assay with 786-0 renal and in the assay on COLO 205 colon were 71.4%, 93.6% and 78.9%, respectively.

On to `CC1(C)C(=O)/C(=C\c2cccnc2)C[C@]2(C)[C@H]3CC[C@@H]4[C@H]5[C@H](C(=O)/C=C/c6cccnc6)CC[C@]5(C(=O)O)CC[C@@]4(C)[C@]3(C)CC[C@@H]12`, for which the growth in the assay on NCI-H23 lung is -60.4% [100 µM] (active); in the assay with NCI-H226 lung, -37.4% [100 µM] (active); in the assay with HOP-62 NSCLC it was -66.8% [100 µM] (active); in the assay with NCI-H460 lung, -43.9% [100 µM] (active); with HOP-92 NSCLC, -63.5% [100 µM] (active); in the assay with NCI-H522 lung it was -71.6% [100 µM] (active). For the same molecule, the growth in the assay on A549/ATCC NSCLC is -13.6% [100 µM] (active); in the assay on 786-0 renal it was -39.5% [100 µM] (active); in the assay with COLO 205 colon, -55.9% [100 µM] (active).

For `O=C(Nc1ccc(Nc2ccncc2)cc1)c1ccc([N+](=O)[O-])cc1`, the growth was 81% in the assay with NCI-H23 lung; 91.1% in the assay with NCI-H226 lung; 61.7% in the assay with HOP-62 NSCLC; 77.5% in the assay with NCI-H460 lung; 51.1% with HOP-92 NSCLC; 52.6% with NCI-H522 lung. The figures for the growth in the assay with 786-0 renal and with COLO 205 colon were 56.7% and -50.3% (active), respectively.

With `CCN(CC)c1ccc(/C=C/c2ccc3cc(C)ccc3[n+]2CC)cc1`, the growth is -1.98% (active) with NCI-H23 lung; 21.4% in the assay with NCI-H226 lung; 4.01% (active) with HOP-62 NSCLC; -48.4% (active) in the assay with NCI-H460 lung; -17.5% (active) in the assay on HOP-92 NSCLC; -27.7% (active) with NCI-H522 lung. Moreover, the growth in the assay with A549/ATCC NSCLC is 8.77% (active); in the assay with 786-0 renal it was 16.2%; in the assay on COLO 205 colon, -21.7% (active).
